Results published in PubChem BioAssay AID1159580 (chemical genetic matrix, 2015).
Hit rate of the full screen: of about 5,500 compounds, about 2,000 (36%) were called active. About 18% were inconclusive and are not listed. Cut-off read from the data, not from the text of the source: active = normalized growth mostly below about 0.91 (no sharp cut-off); inconclusive = no clear call, values can overlap the other calls; inactive = mostly above about 0.92. Some of the results follow.

Experiment: chemical genetic growth profiling, strain panel (AID 1159580);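 note: tested at 20 µM; growth read once vehicle control cultures reached saturation at 30 °C; 1 = growth at the plate median or of vehicle wells; lower values mean less growth of the strain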
Details: growth OD

Measured: normalized growth

COc1cc(-c2oc3cc(O)ccc3c(=O)c2O)cc(OC)c1OC
inactive: S. cerevisiae deletion strains, locus YAL013W, strain DEP1, active compounds read low 1.01 | S. cerevisiae deletion strains, locus YBR021W, strain FUR4, active compounds read low 1.02 | S. cerevisiae deletion strains, locus YBR229C, strain ROT2, active compounds read low 1.01 | S. cerevisiae deletion strains, locus YCL029C, strain bik1, active compounds read low 1.01 | S. cerevisiae deletion strains, locus YDL035C, strain GPR1, active compounds read low 1 | S. cerevisiae deletion strains, locus YDL074C, strain BRE1, active compounds read low 0.996 | S. cerevisiae deletion strains, locus YDL101C, strain DUN1, active compounds read low 0.999 | S. cerevisiae deletion strains, locus YDL134C, strain PPH21, active compounds read low 1 | S. cerevisiae deletion strains, locus YDL185W, strain tfp1, active compounds read low 0.996 | S. cerevisiae deletion strains, locus YDL192W, strain arf1, active compounds read low 0.999 | S. cerevisiae deletion strains, locus YDR101C, strain arx1, active compounds read low 1 | S. cerevisiae deletion strains, locus YDR150W, strain NUM1, active compounds read low 1.01 | S. cerevisiae deletion strains, locus YDR162C, strain NBP2, active compounds read low 0.989 | S. cerevisiae deletion strains, locus YDR318W, strain mcm21, active compounds read low 1.02 | S. cerevisiae deletion strains, locus YDR388W, active compounds read low 0.999 | S. cerevisiae deletion strains, locus YDR502C, strain sam2, active compounds read low 1 | S. cerevisiae deletion strains, locus YEL061C, strain CIN8, active compounds read low 0.998 | S. cerevisiae deletion strains, locus YER110C, active compounds read low 1.01 | S. cerevisiae deletion strains, locus YER155C, strain BEM2, active compounds read low 1.02 | S. cerevisiae deletion strains, locus YER167W, strain BCK2, active compounds read low 1.02 | S. cerevisiae deletion strains, locus YGL078C, strain dbp3, active compounds read low 0.995 | S. cerevisiae deletion strains, locus YGL086W, strain mad1, active compounds read low 1.02 | S. cerevisiae deletion strains, locus YGL248W, strain PDE1, active compounds read low 1 | S. cerevisiae deletion strains, locus YGR078C, strain PAC10, active compounds read low 0.989 | S. cerevisiae deletion strains, locus YGR135W, strain pre9, active compounds read low 0.981 | S. cerevisiae deletion strains, locus YGR229C, strain SMI1, active compounds read low 0.98 | S. cerevisiae deletion strains, locus YGR252W, strain gcn5, active compounds read low 1.06 | S. cerevisiae deletion strains, locus YHR030C, strain SLT2, active compounds read low 1.01 | S. cerevisiae deletion strains, locus YHR079C, strain IRE1 (second series), active compounds read low 1.01 | S. cerevisiae deletion strains, locus YHR094C, strain hxt1, active compounds read low 1.01 | S. cerevisiae deletion strains, locus YHR129C, strain ARP1, active compounds read low 0.998 | S. cerevisiae deletion strains, locus YHR200W, strain rpn10, active compounds read low 1.01 | S. cerevisiae deletion strains, locus YIL066C, strain RNR3, active compounds read low 1 | S. cerevisiae deletion strains, locus YIL073C, strain SPO22, active compounds read low 1.05 | S. cerevisiae deletion strains, locus YIL125W, strain kgd1, active compounds read low 1.01 | S. cerevisiae deletion strains, locus YIR030C, strain dcg1, active compounds read low 1.01 | S. cerevisiae deletion strains, locus YJL095W, strain BCK1, active compounds read low 0.984 | S. cerevisiae deletion strains, locus YJL134W, strain LCB3, active compounds read low 0.996 | S. cerevisiae deletion strains, locus YJL168C, strain set2, active compounds read low 1.01 | S. cerevisiae deletion strains, locus YJL187C, strain SWE1 (second series), active compounds read low 0.99 | S. cerevisiae deletion strains, locus YJR043C, strain POL32, active compounds read low 1.01 | S. cerevisiae deletion strains, locus YJR075W, strain HOC1, active compounds read low 1.01 | S. cerevisiae deletion strains, locus YKL009W, strain mrt4, active compounds read low 1.04 | S. cerevisiae deletion strains, locus YKL068W, active compounds read low 0.998 | S. cerevisiae deletion strains, locus YKL085W, strain MDH1 (second series), active compounds read low 1.02 | S. cerevisiae deletion strains, locus YKL085W, strain MDH1, active compounds read low 1.02 | S. cerevisiae deletion strains, locus YKL190W, strain CNB1, active compounds read low 1.01 | S. cerevisiae deletion strains, locus YKR001C, strain vps1, active compounds read low 1.01 | S. cerevisiae deletion strains, locus YLR039C, strain RIC1, active compounds read low 1.02 | S. cerevisiae deletion strains, locus YLR058C, strain SHM2, active compounds read low 0.999 | S. cerevisiae deletion strains, locus YLR102C, strain apc9, active compounds read low 1.01 | S. cerevisiae deletion strains, locus YLR262C, strain YPT6, active compounds read low 0.979 | S. cerevisiae deletion strains, locus YLR268W, strain sec22, active compounds read low 1 | S. cerevisiae deletion strains, locus YLR330W, strain CHS5, active compounds read low 1 | S. cerevisiae deletion strains, locus YLR342W, strain FKS1 (second series), active compounds read low 1.05 | S. cerevisiae deletion strains, locus YLR371W, strain rom2, active compounds read low 1.02 | S. cerevisiae deletion strains, locus YLR418C, strain cdc73, active compounds read low 0.974 | S. cerevisiae deletion strains, locus YML016C, strain PPZ1, active compounds read low 1 | S. cerevisiae deletion strains, locus YML032C, strain rad52, active compounds read low 1.03 | S. cerevisiae deletion strains, locus YML124C, strain tub3, active compounds read low 1.01 | S. cerevisiae deletion strains, locus YMR078C, strain ctf18, active compounds read low 1.02 | S. cerevisiae deletion strains, locus YMR223W, strain ubp8, active compounds read low 1.01 | S. cerevisiae deletion strains, locus YMR263W, strain SAP30, active compounds read low 1.01 | S. cerevisiae deletion strains, locus YMR307W, strain GAS1, active compounds read low 0.995 | S. cerevisiae deletion strains, locus YNL067W, strain RPL9B, active compounds read low 0.986 | S. cerevisiae deletion strains, locus YNL128W, strain TEP1, active compounds read low 0.996 | S. cerevisiae deletion strains, locus YNL153C, strain GIM3, active compounds read low 0.986 | S. cerevisiae deletion strains, locus YNL233W, strain BNI4, active compounds read low 0.969 | S. cerevisiae deletion strains, locus YNL250W, strain rad50, active compounds read low 1 | S. cerevisiae deletion strains, locus YNL271C, strain bni1, active compounds read low 1.02 | S. cerevisiae deletion strains, locus YNL298W, strain CLA4, active compounds read low 1.01 | S. cerevisiae deletion strains, locus YNL307C, strain MCK1, active compounds read low 1.02 | S. cerevisiae deletion strains, locus YNL322C, strain KRE1, active compounds read low 1 | S. cerevisiae deletion strains, locus YNR052C, strain pop2, active compounds read low 1.02 | S. cerevisiae deletion strains, locus YOL006C, strain TOP1, active compounds read low 0.999 | S. cerevisiae deletion strains, locus YOL012C, strain htz1 1.14 | S. cerevisiae deletion strains, locus YOL147C, strain pex11, active compounds read low 1.01 | S. cerevisiae deletion strains, locus YOR061W, strain CKA2, active compounds read low 1 | S. cerevisiae deletion strains, locus YOR069W, strain VPS5, active compounds read low 1 | S. cerevisiae deletion strains, locus YOR136W, strain idh2, active compounds read low 1.02 | S. cerevisiae deletion strains, locus YOR144C, strain elg1, active compounds read low 1 | S. cerevisiae deletion strains, locus YOR184W, strain ser1, active compounds read low 1.04 | S. cerevisiae deletion strains, locus YOR316C, strain cot1, active compounds read low 1 | S. cerevisiae deletion strains, locus YPL055C, strain LGE1, active compounds read low 1 | S. cerevisiae deletion strains, locus YPL241C, strain CIN2, active compounds read low 1.01 | S. cerevisiae deletion strains, locus YPR119W, strain clb2, active compounds read low 1 | S. cerevisiae deletion strains, locus YPR141C, strain kar3, active compounds read low 1.01 | S. cerevisiae deletion strains, locus YPR163C, strain tif3, active compounds read low 0.991 | S. cerevisiae deletion strains, locus YPR167C, strain met16, active compounds read low 1.01 | S. cerevisiae deletion strains, strain wtn01, active compounds read low 1 | S. cerevisiae strains, strain wild type, active compounds read low 0.994
